Screening data as filed in PubChem.
A selection: hits, their analogues and other compounds. The true share with any hit is near 0.44%.
EPAC1 antagonist – blocks human EPAC1 exchange factor; Potency, µM (doses to about 115 µM), inactives show top-dose activity change, negative = inhibition, most hits filed as inhibitors; actives 0.14% (n = 360,000); O95398; AID 720709; EPAC1 GEF assay, Rap1b-BODIPY-GDP exchange fluorescence;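 note: plate controls were vehicle for no effect and positive control for full effect; nearly all actives have a fitted effect of over 50% in size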
EPAC2 ag – activates human EPAC2 exchange factor; Q8WZA2; EPAC2 activation, biochemical qHTS; response scale: 100% = 6.5 mM cAMP response; Potency, µM (series often up to 154 µM), for inactives: top-dose activation, actives largely listed as activators; actives 0.079% (n = 360,000); AID 720711; note: nearly all actives have a fitted effect of over 50% in size
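Nucleotide exchange monitored as fluorescence drop when BODIPY-GDP leaves Rap1B. Reaction: 100 nM EPAC2, 250 nM RAP1B-BODIPY-GDP, 50 uM GDP, room temperature, kinetic read over 30 min. Activity expressed relative to 6.5 mM cAMP.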
USP1 inh – blocks the human USP1/UAF1 deubiquitinase complex. Potency, µM (doses to about 57.1 µM), for inactives: at the top dose activity change, negative = inhibition, actives largely listed as inhibitors. O94782. AID 743255. recombinant USP1/UAF1, Ub-Rhodamine cleavage fluorescence. actives 0.23% (n = 390,000); note: % is set by controls: 0 for no effect and ±100 for the full control effect; nearly all actives have a fitted effect of over 60% in size
Target sequence (O94782 whole entry, looked up): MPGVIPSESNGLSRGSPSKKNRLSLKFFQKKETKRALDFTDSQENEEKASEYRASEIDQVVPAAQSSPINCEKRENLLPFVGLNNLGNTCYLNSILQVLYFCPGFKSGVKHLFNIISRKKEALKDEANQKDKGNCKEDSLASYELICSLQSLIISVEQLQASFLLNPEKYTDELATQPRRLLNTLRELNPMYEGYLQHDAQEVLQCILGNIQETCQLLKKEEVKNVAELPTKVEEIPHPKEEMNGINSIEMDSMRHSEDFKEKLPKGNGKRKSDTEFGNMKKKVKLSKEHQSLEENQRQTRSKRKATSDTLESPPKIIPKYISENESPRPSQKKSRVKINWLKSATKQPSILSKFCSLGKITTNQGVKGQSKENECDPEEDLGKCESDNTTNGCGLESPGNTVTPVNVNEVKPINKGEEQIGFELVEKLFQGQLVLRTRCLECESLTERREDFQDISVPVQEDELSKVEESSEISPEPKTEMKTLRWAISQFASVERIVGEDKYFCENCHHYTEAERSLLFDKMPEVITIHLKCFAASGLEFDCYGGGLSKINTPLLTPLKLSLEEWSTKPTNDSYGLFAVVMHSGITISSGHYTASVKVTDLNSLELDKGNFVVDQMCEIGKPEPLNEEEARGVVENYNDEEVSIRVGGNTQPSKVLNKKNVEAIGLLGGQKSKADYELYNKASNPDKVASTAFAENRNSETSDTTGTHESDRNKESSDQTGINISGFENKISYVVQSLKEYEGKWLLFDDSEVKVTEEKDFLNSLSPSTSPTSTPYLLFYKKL
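USP1/UAF1 complex (1 nM) preincubated 15 min at room temperature with compound, then Ub-Rho substrate (150 nM final) added. Kinetic fluorescence at 480/540 nm over 6 reads at 60 s intervals; 50 mM HEPES pH 7.8, 0.5 mM EDTA, 0.1 mg/ml BSA, 1 mM TCEP, 0.01% Tween-20.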
EPAC2 antagonist – EPAC2 (human) antagonism; Q8WZA2; EPAC2 GEF exchange of Rap1B-BODIPY-GDP, fluorescence; Potency, µM (series often up to 114 µM), inactives show top-dose activity, negative = inhibition, hits mostly inhibitors; actives 0.18% (n = 360,000); AID 720708; note: % is set by controls: 0 for no effect and ±100 for the full control effect; nearly all actives have a fitted effect of over 45% in size
EPAC1 agonist – EPAC1 (human) agonism; actives 0.073% (n = 360,000); EPAC1 agonist qHTS, biochemical assay; response scale: 100% = response to 6.5 mM cAMP; Potency, µM (top dose mostly 154 µM), for inactives: top-dose activation, hits mostly activators; note: nearly all actives have a fitted effect of over 60% in size
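Nucleotide exchange assay: 100 nM EPAC1 with 250 nM Rap1B loaded with BODIPY-GDP and 50 uM GDP, room temperature. Fluorescence (480/540 nm) read every 5 min for 30 min; signal change normalized to 6.5 mM cAMP as full agonist.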
Active calls of the source: *; ? = inconclusive; . = not tested or not shown. Calls come from the whole dose curve; as a rule, active = well fitted curve in the direction sought with a large enough effect; inconclusive = small, poorly fitted or top-dose-only effect, or another doubt; inactive = no such curve, though single readings can be large; an effect the other way counts as inactive or inconclusive. Potency is the fitted concentration of half-maximal effect.

SMILES	EPAC1 antagonist	EPAC2 ag	USP1 inh	EPAC2 antagonist	EPAC1 agonist
O=C(COc1ccccc1C(=O)N/N=C\c1ccc(O)c(O)c1)N/N=C/c1ccc(O)c(O)c1	10µM*	-5.0%	-12.2%	9.5%	-8.7%
CC(C)N1CCc2c(sc(NC(=O)c3ccc(S(=O)(=O)N4CCc5ccccc54)cc3)c2C(N)=O)C1	?	-26.6%	2.4%	44.7µM*	-12.2%
Cc1cc(SCC(=O)c2ccc3c(c2)OCO3)nc2ccccc12	-0.5%	19.9%	?	-3.5%	18.8%
Cc1ccc(S(=O)(=O)N2[C@@H](c3ccc(Cl)cc3)C(C(=O)O)=C[C@H]2CC2CCCC2)cc1	-24.9%	3.7%	-16.5%	-27.9%	-18.2%
CC(C)c1ccc(-c2noc(SCC(=O)N3CCCCC3C)n2)cc1 (stereo not drawn)	.	.	-5.1%	.	.
Nc1cccc2cc(S(=O)(=O)O)ccc12	?	10.8%	7.08µM*	-7.9%	17.0%
Cc1c(Cl)cccc1NS(=O)(=O)c1ccc2c(c1)C1C=CCC1C(c1ccc(C(=O)O)cc1)N2 (stereo not drawn)	56.2µM*	-4.3%	?	-17.2%	-7.1%
O=C(Nc1nc2ccc(Cl)cc2s1)C1CCCO1 (stereo not drawn)	5.3%	7.94µM*	-23.9%	-3.8%	-5.7%
O=c1[nH]nc(CNc2ccc(C(F)(F)F)cc2)c2ccccc12	-11.3%	-10.3%	1.0%	-13.7%	-12.8%
O=C(N/N=C/c1c(F)cccc1Cl)C1CC1	-4.3%	13.0%	-13.4%	1.0%	7.8%
C=CCn1c(SCC(=O)Nc2cccc(S(N)(=O)=O)c2)nnc1C1CCCCC1	1.5%	-1.1%	-13.0%	-0.5%	-3.4%
Cc1ccc(S(=O)(=O)Nc2ccc(-c3ccc(N4CCCCCC4)nn3)cc2)cc1C	.	.	-18.3%	.	.
O=Nc1c(O)ccc2cc(S(=O)(=O)O)ccc12	-10.5%	-3.1%	?	1.8%	4.5%
CCCC(=O)O[C@@H]1C[C@@H](C)N(C(=O)c2ccccc2)c2ccc(C)cc21	8.2%	-20.5%	-13.0%	20µM*	-3.4%
COc1cc(NC(=O)c2cc3ccccc3o2)c(OC)cc1Cl	-6.8%	5.7%	-18.6%	3.8%	6.7%
Cn1c(Cc2cccs2)nnc1SCc1nc2ccccc2[nH]1	3.6%	10µM*	-20.4%	13.5%	-4.7%
C=CCn1c(=O)/c(=C/c2ccc(C)o2)s/c1=C(/C#N)C(=O)c1ccccc1	4.4%	100µM*	?	58.5%	6.8%
O=C1C(=O)c2c(ccc3ccccc23)-c2ccccc21	-24.0%	4.3%	3.98µM*	-29.2%	16.6%
O=C(NCCO)c1ccc2nc(-c3ccco3)c(-c3ccco3)nc2c1	?	-3.1%	31.6µM*	1.9%	-1.3%
CN1CCN(C2=C(Cl)C(=O)c3ccccc3C2=O)CC1	28.2µM*	26.5%	3.55µM*	?	5.0%
O=C1N=c2ccccc2=C1c1sc(Nc2ccc(O)cc2)nc1O	44.7µM*	1.0%	-18.3%	-26.9%	-3.7%
N#C/C(=C/c1ccc(N2CCOCC2)o1)C(=O)Nc1ccccc1	8.0%	100µM*	25.1µM*	65.0%	100µM*
O=C(Nc1sc2c(c1C(=O)O)CCCC2)c1ccc(Cl)cc1	28.2µM*	-1.9%	-20.7%	-13.7%	-10.0%
COc1cc(CCc2ccccc2)c(C(=O)O)c(O)c1C/C=C(/C)CCC=C(C)C	50.1µM*	-12.6%	?	?	-15.9%
CCN(CC)C(=O)CSc1ncnc2sc(C)c(C)c12	-6.1%	0.6%	-10.6%	-2.7%	4.0%
SMILES	EPAC1 antagonist	EPAC2 ag	USP1 inh	EPAC2 antagonist	EPAC1 agonist
N#C/C(=C\c1ccc(N2CCOCC2)o1)C(=O)NCCc1ccccc1	-5.6%	14.2%	?	-10.3%	19.3%
CCCCN1C(=O)c2[nH]nc(-c3ccccc3O)c2C1c1ccc(OCc2ccccc2)cc1 (stereo not drawn)	.	.	-15.1%	.	.
COC(=O)C1CCN(c2csc3ccc(C)cc3c2=O)CC1	.	.	-23.0%	.	.
Cc1ccc(O)c(CNc2ccc(S(=O)(=O)Nc3nccs3)cc2)c1	-14.6%	1.8%	-15.7%	22.4µM*	3.3%
O=C1N/C(=C\c2ccc(O)cc2)C(=O)c2ccccc21	-5.8%	5.3%	28.2µM*	-7.8%	11.8%
CCc1ccc([C@@H]2CC=C(C(=O)O)[C@H](c3ccccc3)N2S(=O)(=O)c2ccc(C)cc2)cc1	-8.1%	4.0%	-12.8%	-17.1%	-20.4%
CN(C(=O)CCc1ccccc1)c1nnc(-c2ccncc2)s1	2.6%	16.4%	-21.5%	-7.3%	-11.6%
CC(=O)c1cccc(NC(=S)N2CCN(c3ccccn3)CC2)c1	-1.4%	0.1%	-16.2%	-4.3%	12.7%
C#Cc1ccc([C@@H]2C=C(C(=O)N3CCOCC3)O[C@H](OCC)[C@H]2CCCO)cc1	6.0%	0.7%	-28.1%	-7.7%	-4.3%
Cc1cc2nc(C(C)(C)C)c(Cc3ccsc3)n2c(C)c1Br	-8.8%	10.8%	.	0.2%	-7.2%
CCOc1ccc(NC(=O)/C(C#N)=C/c2ccc(N3CCCC3)c(C)c2)cc1	89.8%	0.7%	-24.7%	15.8%	112µM*
COc1ccc(S(=O)(=O)N2CCC(C(=O)NCCc3c[nH]c4ccccc34)CC2)cc1	-5.7%	3.7%	-9.9%	2.8%	-7.1%
NC(=O)C1CCN(C2=C(NS(=O)(=O)c3ccccc3)C(=O)c3ccccc3C2=O)CC1	-11.2%	11.0%	-16.7%	-12.3%	4.1%
OCC(CBr)(CBr)CBr	-1.6%	19.0%	10.1%	-17.8%	-8.3%
O=C1Cc2ccccc2C(=O)N1Cc1ccccc1	-4.2%	-2.0%	3.16µM*	-4.6%	3.1%
O=C(O)CCCCCN1C(=O)/C(=C/c2cn(-c3ccccc3)nc2-c2cccs2)SC1=S	50.0%	23.8%	?	65.9%	89.1µM*
O=C1/C(=C/C=C/c2ccco2)SC(=S)N1NS(=O)(=O)c1ccccc1	100µM*	-1.4%	?	?	5.8%
Cc1ccc(NC2CNC(=O)NC2=O)cc1C (stereo not drawn)	8.1%	2.0%	1.1%	25.3%	-9.4%
CN(C)c1ccccc1-c1cc(NC=O)c2ncc(-c3cccc(C(F)(F)F)c3)n2c1	31.6µM*	-18.2%	.	?	-121.2%
Clc1ccc(/C=C\c2nccc3c2[nH]c2ccccc23)cc1	21.5%	1.8%	-21.5%	9.6%	-10.0%
O=C(CCNC(=O)c1ccc([N+](=O)[O-])cc1)NNC(=O)c1ccccc1F	-7.9%	10.1%	-8.3%	7.0%	11.4%
Cn1cc(C2=C(c3ccc(Cl)cc3Cl)C(=O)NC2=O)c2ccccc21	?	100µM*	-16.2%	15.2%	-47.2%
Cc1ccc(N=C2C(=O)Nc3ccccc32)cc1	-9.7%	10.6%	?	11.8%	13.8%
Cc1ccc(C2C3CSCC=C3C(C#N)=C(N)C2(C#N)C#N)cc1 (stereo not drawn)	-1.5%	?	?	?	18.5%
N#C/C(=C/c1ccc(N2CCCCC2)o1)c1cccc(F)c1	7.7%	-1.2%	17.8µM*	8.1%	-8.1%
